Here are results for 14 molecules from PubChem BioAssay (NCATS).

Where “and” joins values, the source holds several entries; their conditions need not be identical. Equal entries are not always repeated. Records with an inconclusive call do not appear. Calls of active or inactive are those of the source. Calls come from the whole dose curve; as a rule, active = well fitted inhibition curve with a large enough effect; inconclusive = small, poorly fitted or top-dose-only effect; inactive = flat fitted curve, though single readings scatter.

Common to all, as to test: qHTS profiling for inhibitors of Plasmodium falciparum proliferation (AID 504749); note: nearly all actives have a fitted effect of over 60% in size
Common to all, as to conditions: P. falciparum in erythrocytes, SYBR Green DNA, 72 h; series mostly up to 28.7 µM
(Quantitative high-throughput screening tests each substance at several concentrations.)

One experiment concerns FAB9. The method, boiled down:
(§1)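 Readout was DNA-dye fluorescence from lysed cultures, ex 485/em 535 nm. Parasitized red cells had grown 72 h with compound; data scaled between 0.29 uM artemisinin and DMSO wells and corrected using vehicle-only plates.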

In another experiment the test system is HB3. In outline:
as §1

In another experiment the test system is ICS. In outline:
as §1

Another experiment relates to JCK. The method, boiled down:
as §1

Another experiment deals with N140. The method, boiled down: as §1
For another experiment, the system named is P93_24. The method, boiled down:
as §1

The test system of the next experiment is P94_40. In outline:
as §1

The next experiment relates to PAD. The method, boiled down: as §1
For another experiment, the system named is PC15. In outline: as §1
The next experiment deals with GB4. In outline: as §1
Potency is the fitted concentration of half-maximal effect.

Take `CCN(CC)C(=O)/C(Cl)=C(\C)OP(=O)(OC)OC`: the Potency entry with FAB9, in the experiment on HB3, in the experiment with ICS, in the experiment with JCK, in the experiment with N140 and in the experiment on P93_24 was “inactive” each time. In addition, the Potency entry in the experiment with P94_40, with PAD and with PC15 was “inactive” in each case.

Consider `CC(C)(C)c1cc(O)ccc1O`, for which the Potency was 3.79 µM (active) and 12 µM (active) in the experiment on GB4; 10 µM (active) in the experiment on HB3; 3.16 µM (active) and 2 µM (active) with ICS; 11.2 µM (active) in the experiment with N140; 11.2 µM (active) and 8.91 µM (active) with P93_24; 7.08 µM (active) and 12.6 µM (active) with P94_40. Moreover, the Potency with PAD and in the experiment with PC15 was 11.2 µM (active) throughout.

With `c1ccc(C2(N3CCCC3)CCCCC2)cc1`, the Potency was 12 µM (active) with GB4, 12.6 µM (active) in the experiment with N140 and 5.62 µM (active) with P93_24. Further, the Potency entry with JCK and in the experiment with P94_40 was “inactive” in each case.

Take `CN1[C@@H]2CC[C@H]1CC(OC1c3ccccc3CCc3ccccc31)C2` (stereo partly specified): the Potency result with FAB9, with HB3, with JCK and in the experiment on PC15 was “inactive” each time. Moreover, the Potency in the experiment on P93_24 was 3.98 µM (active).

For the molecule `COCC(C)N(C(=O)CCl)c1c(C)csc1C` (stereo unspecified), the Potency entry with FAB9, in the experiment on GB4, with HB3, in the experiment on JCK, in the experiment with N140 and with P93_24 was “inactive” each time. Besides, the Potency result in the experiment with P94_40, in the experiment with PAD and with PC15 was “inactive” in each case.

For `O=C1CN=C(c2ccccc2)c2cc(Cl)ccc2N1CC1CC1`, the Potency result with FAB9, with GB4, with HB3, with JCK, in the experiment with N140 and with P93_24 was “inactive” throughout. For the same molecule, the Potency result in the experiment with P94_40, in the experiment with PAD and in the experiment on PC15 was “inactive” in each case.

Turning to `CC(C)Nc1ccc(Nc2ccccc2)cc1`, the Potency with FAB9 is 10 µM (active); in the experiment with GB4, 5.36 µM (active); in the experiment on ICS it was 7.08 µM (active); with N140, 7.94 µM (active); in the experiment on P93_24 it was 7.94 µM (active); in the experiment on P94_40, 8.91 µM (active). In addition, in the experiment on PAD, the Potency is 10 µM (active).

On to `COc1ccc2c(c1OC)C(=O)OC2C1c2cc3c(cc2CCN1C)OCO3` (stereo unspecified), for which the Potency entry in the experiment with FAB9, in the experiment with HB3, with ICS, in the experiment with JCK, in the experiment on N140 and with P93_24 was “inactive” throughout. Also, the Potency entry in the experiment with P94_40, in the experiment on PAD and in the experiment on PC15 was “inactive” in each case.

For the molecule `N#CC(C#N)=Cc1cc(O)c(O)c(O)c1`, the Potency is 10.7 µM (active) with GB4; 8.91 µM (active) with HB3; 2.82 µM (active) in the experiment with ICS; 15.8 µM (active) in the experiment on N140; 5.01 µM (active) in the experiment with P93_24; 11.2 µM (active) in the experiment on P94_40. In addition, the values for the Potency with PAD and in the experiment with PC15 were 7.08 µM (active) and 6.31 µM (active), respectively.

For the molecule `CCNC(C)Cc1cccc(C(F)(F)F)c1` (stereo unspecified), the Potency entry with FAB9, in the experiment with HB3, in the experiment on ICS, with JCK, in the experiment with N140 and in the experiment with P93_24 was “inactive” throughout. Also, the Potency entry in the experiment on P94_40, in the experiment with PAD and with PC15 was “inactive” in each case.

Turning to `c1cc2c(c(NC3=NCCN3)c1)CCCC2`, the Potency entry with FAB9, in the experiment with HB3, in the experiment on JCK, with N140, in the experiment on P93_24 and in the experiment on P94_40 was “inactive” each time. Further, the Potency entry with PAD was “inactive”.

`CC(=O)O[C@H]1CC[C@H]2[C@@H]3CCC4=CC(=O)CCC4=C3C=C[C@]12C`: the Potency entry in the experiment on FAB9, in the experiment with HB3, in the experiment with ICS, with JCK, in the experiment on N140 and in the experiment on P93_24 was “inactive” in each case. Further, the Potency result in the experiment on PAD and in the experiment on PC15 was “inactive” each time.

In the case of `F/C(COc1ccc2c(c1)[nH]c1ccccc12)=C1/CN2CCC1CC2`, the Potency result in the experiment with FAB9 is “inactive”. Moreover, the Potency in the experiment on ICS is 3.55 µM (active); with N140 it was 10 µM (active); with P93_24, 6.31 µM (active); in the experiment with PAD it was 8.91 µM (active).

For `C/C(=C\c1csc(C)n1)[C@@H]1C[C@@H]2O[C@]2(C)CCC[C@H](C)[C@H](O)[C@@H](C)C(=O)C(C)(C)[C@@H](O)CC(=O)O1`, the Potency with GB4 is 0.0019 µM (active); in the experiment with HB3, 0.0009 µM (active); with ICS, 0.0018 µM (active); in the experiment on JCK, 0.0089 µM (active); with N140, 0.0045 µM (active); in the experiment on P93_24, 0.0035 µM (active). In addition, the Potency in the experiment with P94_40 was 0.0028 µM (active); in the experiment with PAD, 0.0035 µM (active).
